Values joined by “and” are separate entries in the source; they are usually repeats but may differ in a detail not shown here. Identical values can stand only once. Screen size: about 5,500 compounds; about 2,000 (36%) were called active. Inconclusive results (about 18%) are left out. Cut-off read from the data, not from the text of the source: active = normalized growth mostly below about 0.91 (no sharp cut-off); inconclusive = no clear call, values can overlap the other calls; inactive = mostly above about 0.92. The list shows a part of the results.
Test: chemical genetic growth profiling, strain panel (AID 1159580);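 note: tested at 20 µM; growth read once vehicle control cultures reached saturation at 30 °C; 1 = growth at the plate median or of vehicle wells; lower values mean less growth of the strain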
Details: S. cerevisiae deletion strains, growth OD

Measured: normalized growth

NS(=O)(=O)c1cc2c(cc1Cl)NC(CSCc1ccccc1)=NS2(=O)=O
inactive: locus YAL021C, strain ccr4, hits give low values 0.986 | locus YAL026C, strain drs2, hits give low values 1.01 | locus YAL030W, strain snc1, hits give low values 1.01 | locus YBL061C, strain skt5, hits give low values 1.02 | locus YBR009C, strain hhf1, hits give low values 0.993 | locus YBR021W, strain FUR4, hits give low values 0.973 | locus YBR023C, strain chs3, hits give low values 1.04 | locus YBR171W, strain sec66, hits give low values 1.03 | locus YBR229C, strain ROT2, hits give low values 0.986 | locus YBR231C, strain swc5, hits give low values 1.02 | locus YBR279W, strain paf1, hits give low values 1.01 | locus YCL011C, strain gbp2, hits give low values 1.01 | locus YCL016C, strain dcc1, hits give low values 0.993 | locus YCL029C, strain bik1, hits give low values 0.988 | locus YCL061C, strain MRC1, hits give low values 1.01 | locus YCL069W, strain vba3, hits give low values 1.01 | locus YCR088W, strain abp1, hits give low values 1.01 | locus YDL005C, strain med2, hits give low values 1 | locus YDL035C, strain GPR1, hits give low values 1.04 | locus YDL040C, strain nat1, hits give low values 0.995 | locus YDL074C, strain BRE1, hits give low values 0.99 | locus YDL101C, strain DUN1, hits give low values 0.973 | locus YDL134C, strain PPH21, hits give low values 1.02 | locus YDL185W, strain tfp1, hits give low values 0.989 | locus YDL192W, strain arf1, hits give low values 0.997 | locus YDR001C, strain nth1, hits give low values 1.03 | locus YDR069C, strain doa4, hits give low values 1.04 | locus YDR101C, strain arx1, hits give low values 0.987 | locus YDR137W, strain rgp1, hits give low values 1.02 | locus YDR159W, strain sac3, hits give low values 1 | locus YDR162C, strain NBP2, hits give low values 1.03 | locus YDR195W, strain ref2 1.03 | locus YDR297W, strain sur2, hits give low values 1.02 | locus YDR318W, strain mcm21, hits give low values 0.991 | locus YDR334W, strain swr1, hits give low values 1.02 | locus YDR335W, strain msn5, hits give low values 1.02 | locus YDR388W, hits give low values 0.978 | locus YDR392W, strain spt3, hits give low values 0.948 | locus YDR502C, strain sam2, hits give low values 0.988 | locus YEL003W, strain gim4, hits give low values 1.03 | locus YEL037C, strain rad23, hits give low values 1.02 | locus YEL061C, strain CIN8 (second series), hits give low values 1.05 | locus YEL061C, strain CIN8, hits give low values 0.995 | locus YER015W, strain faa2, hits give low values 1.01 | locus YER016W, strain bim1, hits give low values 1 | locus YER110C, hits give low values 0.965 | locus YER111C, strain swi4, hits give low values 1.03 | locus YER155C, strain BEM2 (second series), hits give low values 1.04 | locus YER155C, strain BEM2, hits give low values 0.981 | locus YER167W, strain BCK2, hits give low values 1 | locus YFR010W, strain ubp6, hits give low values 1.03 | locus YGL078C, strain dbp3, hits give low values 0.991 | locus YGL086W, strain mad1, hits give low values 0.989 | locus YGL167C, strain pmr1, hits give low values 1.03 | locus YGL173C, strain kem1, hits give low values 1.01 | locus YGL227W, strain vid30, hits give low values 1.02 | locus YGL240W, strain doc1, hits give low values 1.03 | locus YGL248W, strain PDE1, hits give low values 0.98 | locus YGL253W, strain hxk2, hits give low values 1.01 | locus YGR078C, strain PAC10, hits give low values 0.986 | locus YGR135W, strain pre9, hits give low values 0.992 | locus YGR252W, strain gcn5, hits give low values 1.01 | locus YHR013C, strain ard1, hits give low values 0.975 | locus YHR027C, strain rpn1, hits give low values 1.01 | locus YHR030C, strain SLT2, hits give low values 0.99 and 0.983 | locus YHR079C, strain IRE1 (second series), hits give low values 0.984 | locus YHR079C, strain IRE1, hits give low values 0.977 | locus YHR094C, strain hxt1, hits give low values 0.97 | locus YHR129C, strain ARP1, hits give low values 0.984 | locus YHR142W, strain chs7, hits give low values 1.02 | locus YHR200W, strain rpn10, hits give low values 0.989 | locus YIL066C, strain RNR3, hits give low values 1.01 | locus YIL073C, strain SPO22, hits give low values 0.99 | locus YIL125W, strain kgd1, hits give low values 0.986 | locus YIR030C, strain dcg1, hits give low values 0.993 | locus YJL092W, strain hpr5, hits give low values 1.02 | locus YJL095W, strain BCK1 (second series), hits give low values 1.02 | locus YJL095W, strain BCK1, hits give low values 0.954 and 0.975 | locus YJL115W, strain asf1, hits give low values 1.02 | locus YJL129C, strain trk1, hits give low values 1.06 | locus YJL134W, strain LCB3, hits give low values 0.987 | locus YJL154C, strain vps35, hits give low values 1.03 | locus YJL164C, strain tpk1, hits give low values 0.977 | locus YJL166W, strain qcr8, hits give low values 1.04 | locus YJL168C, strain set2, hits give low values 0.992 | locus YJL187C, strain SWE1 (second series), hits give low values 0.965 | locus YJR043C, strain POL32, hits give low values 1.04 | locus YJR066W, strain TOR1, hits give low values 0.931

Reference: PubChem BioAssay AID1159580 (chemical genetic matrix, 2015)
